Source: PubChem BioAssay AID504834 (National Center for Advancing Translational Sciences (NCATS), 2011)
In all, about 320,000 compounds went through this assay and about 22,000 (6.9%) were called active. Entries that show only a call come without a potency. About 27% were inconclusive and are not listed. This is one part of a sample in which actives are shown more often than they occur. The call rests on the fitted dose curve; in most records, active means well fitted inhibition curve with a large enough effect; inconclusive means small, poorly fitted or top-dose-only effect, or another doubt; inactive means no such curve, though single readings can be large or run the other way.

Assay: Primary qHTS for delayed death inhibitors of the malarial parasite plastid, 96 hour incubation
Details: P. falciparum luciferase reporter growth; series mostly up to 28.7 µM
Summary of the method: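 96 h incubation, 37 C, 5% CO2, of luciferase-reporter P. falciparum-infected RBCs (2% hematocrit, 0.05% parasitemia final) with test compounds; endpoint luminescence.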
Potency means the concentration at half of the fitted maximal effect.

Compound | Potency
CN(c1ccccc1)S(=O)(=O)c1ccc2[nH]c(=O)[nH]c2c1 | inactive
CC(C)C[C@H](NC(=O)C1CCC(CNC(=O)[C@@H]2CCCN2C(=O)OC(C)(C)C)CC1)C(=O)O (stereo partly drawn) | inactive
COc1ccc(CNC(=O)CN(Cc2ccccc2Cl)C(=O)c2csnn2)cc1 | inactive
CCOc1cccc2cc(C(=O)OCC(=O)Nc3c(C)cccc3CC)c(=O)oc12 | inactive
COc1cc(/C=C(\C#N)c2nc3ccccc3[nH]2)ccc1O | inactive
Cc1noc(C)c1CCC(=O)O | inactive
CC(=O)Nc1ccc(/C=N/Nc2ccc(C(=O)c3c(C)cc4ccccn34)cc2[N+](=O)[O-])cc1 | inactive
COc1ccc(NC(=O)CN(C)C(=O)CNC(=O)C2CCCCC2)cc1 | inactive
CCOc1cc(/C=C(/C#N)c2ccc(Cl)cc2)cc(Cl)c1OCC(=O)O | 13.1 µM (active)
CN1CN(C)c2ccc([N+](=O)[O-])c3cccc1c23 | inactive
CN(C)S(=O)(=O)c1cccc(NC(=O)Cc2ccsc2)c1 | inactive
O=C1CC[C@H](O)CCN1[C@H](CSc1ccc(Br)cc1)Cc1ccccc1 | inactive
CC(C)COC(=O)C1C2C=CC3(CN(C(C)c4ccc(Br)cc4)C(=O)C13)O2 (stereo not drawn) | 6.57 µM (active)
CCOC(=O)C(C)n1cnc2c(nnn2-c2ccc(F)cc2)c1=O (stereo not drawn) | inactive
Cc1c(C(=O)N(C)CCc2cnn(C)c2)oc2c(F)cccc12 | inactive
Cc1ccc(-c2nn(-c3ccccc3)cc2C(=O)NC2CCC(O)CC2)cc1 (stereo not drawn) | inactive
CN(C)CCN(C(=O)C1=COCCO1)c1nc2ccc(Cl)cc2s1 | inactive
COC(=O)c1ccc(N2CCOCC2)c(NC(=O)c2ccc(Br)o2)c1 | inactive
CCCOC(=O)C1=C(C)NC2=C(C(=O)C(C(=O)OC)C(C)C2)C1c1ccc(N(C)C)cc1 (stereo not drawn) | inactive
COc1ccccc1/C=C/C=N/NC(=O)CN1CCN(Cc2ccccc2)CC1 | inactive
COC(=O)c1ccccc1NC(=O)CSc1nnnn1C | inactive
COC(=O)c1cnc(Nc2cc(C)ccc2OC)c2ccccc12 | inactive
Cc1cccc(N2CCN(C(C)C(=O)N3CCc4ccccc43)CC2)c1C (stereo not drawn) | inactive
COC(=O)/C(NC(C)=O)=C(\C)c1ccc(Cl)cc1 | inactive
CCCc1nc2c(C)cc(-c3nc4ccccc4n3C)cc2n1Cc1ccc(-c2ccccc2C(=O)O)cc1 | 1.51 µM (active)
Cc1ccc(-c2nc3ccccc3[nH]c2=O)cc1 | inactive
O=C(CSc1nnnn1-c1ccc2c(c1)CCC2)Nc1ccc2c(c1)OCCO2 | 10.4 µM (active)

Compound | Potency
CCN1C(=O)[C@@H]2[C@@H](c3ccc(-c4cccc(Cl)c4)cc3)N3CCC[C@@]3(C(=O)OC)[C@@H]2C1=O | 8.28 µM (active)
CCc1ccc(NC(=O)CSc2nc3ccccc3c(=O)n2CCN2CCOCC2)cc1 | inactive
COc1ccccc1CN1CCN(C(c2ccccc2)c2ccccc2)CC1 | 8.28 µM (active)
c1ccc(-c2cc3c(NCC4COc5ccccc5O4)ncnc3s2)cc1 (stereo not drawn) | 10.4 µM (active)
CCOc1ccc(NC(=O)CN(C)C(=O)Cn2c(=O)cnc3ccccc32)cc1OCC | inactive
COc1cccc(/C=N/Nc2ncc(C(F)(F)F)cc2Cl)c1O | inactive
Cc1ccc(-c2cc(=O)c3ccc(Cl)cc3[nH]2)cc1 | inactive
O=S(=O)(Cc1nnnn1-c1ccc(Br)cc1)c1ccc(F)cc1 | inactive
Cc1cccc(OCCC(=O)Nc2ccccc2C(N)=O)c1 | inactive
O=C(CN(C(=O)c1nsc(Cl)c1Cl)c1cccc(F)c1)NC1CCCC1 | inactive
O=C(CN1CCN(c2ccccn2)CC1)Nc1ccc(Br)cc1 | inactive
CCOC(=O)CSc1nnc(NC(=O)C2CC(=O)N(c3ccc(F)cc3)C2)s1 (stereo not drawn) | 14.7 µM (active)
CCOC(=O)Cc1csc(NC(=O)CSc2nc(C)cc(=O)[nH]2)n1 | inactive
O=C(O)CN1c2cccc3cccc(c23)S1(=O)=O | inactive
COc1ccc(CN(C)C(=O)Cc2c[nH]c3ccccc23)c(OC)c1OC | inactive
CN(C)CCCSc1ccccc1NC(=O)/C=C/c1ccccc1 | 12 µM (active)
COc1ccc(CNC(=O)c2ccc3oc(C(C)C)nc3c2)cc1 | inactive
Cc1cccc(NS(=O)(=O)c2ccc(C(=O)NCC(C)(C)N3CCOCC3)cc2)c1C | inactive
Cc1ccccc1NC(=O)Cn1c(=O)n(CC2CCCO2)c(=O)c2ccccc21 (stereo not drawn) | 2.33 µM (active)
CCCCC(CCC(=O)Nc1ccc(C(=O)OCC)cc1)C(=O)O (stereo not drawn) | inactive
Cc1ccccc1N1CCN(Cc2nc(Cc3ccccc3F)no2)CC1 | inactive
Cc1cnc(C(=O)Oc2cccc(Cl)c2Cl)cn1 | inactive
CC1(C)C2CCC1(CS(=O)(=O)NCCc1c[nH]c3ccccc13)C(=O)C2 (stereo not drawn) | inactive
COc1ccc(NC(=O)CSc2nc3ccccc3c(=O)n2C)cc1 | 1.85 µM (active)
Nc1ccccc1C(=O)NC1CCCCNC1=O (stereo not drawn) | inactive
O=C(NNS(=O)(=O)c1ccccc1C(F)(F)F)c1cc2ncc(C(F)(F)F)cc2s1 | inactive
